Test results from the supplement of paper PMC10849652.
The full data set covers some 7,900 targets. This sample favours those with a hit. About 0.6% of all pairs of compound and target were hits.

Experiments:
Assay in all cases: log2 fold change, soluble protein after heating vs DMSO (PISA); higher = thermal stabilisation; K562 cells, 10 uM, 30 min; active = over 0.2 and 3.5 SD of the protein, either way, in both replicates (recomputed)
[1] = compound: C/C(=N\NC(=O)C1=CC(=CC=C1)S(=O)(=O)N2CCOCC2)/C3=C(C=CC(=C3)Cl)O
Summary of the method: (§1)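 K562 cells at 2×10^6 cells/mL were exposed to 10 μM compound for 30 min, then aliquots were heated for 3 min across 48°C-58°C, pooled, and extracted in PBS containing 0.5% NP-40 at 4°C. The supernatant after 21,000xg for 90 min was taken as soluble protein and measured by TMTpro 16plex LC-MS/MS with channel sums equalised. Thermal stability is reported relative to control samples, with values from duplicates. Fold changes are given on a log2 scale.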

[2] = compound: C1=CC(=C(C=C1Cl)C2=NC3=NC=CN=C3C(=N2)NC4=CC=NC=C4)F
Summary of the method: as §1

[3] = compound: C1=CC2=C(C=CC(=C2)/C=C\3/C(=O)NC(=NCC4=CC=CS4)S3)N=C1
Summary of the method: as §1

[4] = compound: C1=CC2=NC=CN=C2C=C1/C=C/3\C(=O)NC(=O)S3
Summary of the method: as §1

[5] = compound: C1=CC=C2C(=C1)C3=NNC4=CC=CC(=C43)C2=O
Summary of the method: as §1

[6] = compound: C1CCN(C1)C(=O)NC2=CC=CC(=C2)NC3=NC=C(C(=N3)NCCC4=CN=CN4)Br
Summary of the method: as §1

[7] = compound: C1CN(CCC1(CC2=CC=C(C=C2)Cl)N)C3=NC=NC4=C3C=CN4
Summary of the method: as §1

erlotinib = compound: C#Cc1cccc(Nc2ncnc3cc(OCCOC)c(OCCOC)cc23)c1 [erlotinib]
Summary of the method: as §1

[8] = compound: C1=CC(=CC=C1C2=NC3=C(N2)C=C(C=C3)C(=O)N)OC4=CC=C(C=C4)Cl
Summary of the method: as §1

[9] = compound: C1=CC=C(C=C1)C2=NC(=C(N2)C3=CC=NC=C3)C4=CC(=C(C=C4)Cl)O
Summary of the method: as §1

Measured: log2 fold change

CLINT1 (UniProt Q14677)
inactive: [1] -0.106 | [2] -0.12 | [3] -0.176 | [4] 0.035 | [5] 0.031 | [6] -0.097 | [7] -0.057

CEP128 (UniProt Q6ZU80)
inactive: [1] -0.163 | [3] 0.199 | [4] 0.158 | [5] -0.037 | [6] 0.141 | [7] -0.003

CCM2 isoform 2 (UniProt Q9BSQ5)
inactive: erlotinib 0.142 | [2] -0.042 | [8] 0.035 | [4] 0.083 | [9] 0.013 | [6] 0.09 | [7] 0.16

CSNK1A1 isoform 3 (UniProt P48729)
inactive: [4] 0.111

CAD (UniProt H7BZB3)
inactive: [1] -0.061 | [3] 0.242 | [5] -0.058

CPNE5 (UniProt Q9HCH3)
active: [7] -0.879
inactive: erlotinib 0.074 | [8] -0.175 | [6] 0.087

CAV2 (UniProt P51636)
Sequence of UniProt P51636 (P51636 whole entry, looked up): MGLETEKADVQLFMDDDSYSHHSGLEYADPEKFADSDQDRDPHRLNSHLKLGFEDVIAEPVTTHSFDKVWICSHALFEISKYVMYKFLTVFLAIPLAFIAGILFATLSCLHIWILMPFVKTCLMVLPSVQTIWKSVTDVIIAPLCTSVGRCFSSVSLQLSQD
inactive: erlotinib -0.01 | [1] -0.066 | [8] 0.076 | [3] -0.018 | [4] -0.559 | [5] 0.057 | [6] 0.025 | [7] -0.021

CASP9 (UniProt P55211)
inactive: [1] 0.059 | [2] -0.016 | [3] -0.049 | [9] -0.02 | [5] 0.048 | [6] -0.054 | [7] -0.218

CRLS1 (UniProt Q9UJA2)
inactive: erlotinib -0.034 | [8] 0.019 | [6] -0.019 | [7] 0.074

CA1 (UniProt E5RIF9)
inactive: [2] 0.096 | [4] 0.135 | [6] 0.014 | [7] -0.453

CFAP58 (UniProt Q5T655)
inactive: [9] 0.047

CLCN5 isoform 2 (UniProt P51795)
inactive: erlotinib -0.009 | [8] 0.064 | [9] 0.125 | [6] -0.098 | [7] -0.011

CCNL1 (UniProt Q9UK58)
inactive: erlotinib -0.001 | [8] 0.094

CCDC187, A0A1W2PQX5
inactive: [1] -0.124 | [2] -0.079 | [3] 0.169 | [9] -0.055 | [5] 0.013

CASK (UniProt O14936)
inactive: erlotinib -0.018 | [1] -0.07 | [8] 0.01 | [3] 0.038 | [5] -0.136

CD68 (UniProt P34810)
Sequence of UniProt P34810 (P34810 whole entry, looked up): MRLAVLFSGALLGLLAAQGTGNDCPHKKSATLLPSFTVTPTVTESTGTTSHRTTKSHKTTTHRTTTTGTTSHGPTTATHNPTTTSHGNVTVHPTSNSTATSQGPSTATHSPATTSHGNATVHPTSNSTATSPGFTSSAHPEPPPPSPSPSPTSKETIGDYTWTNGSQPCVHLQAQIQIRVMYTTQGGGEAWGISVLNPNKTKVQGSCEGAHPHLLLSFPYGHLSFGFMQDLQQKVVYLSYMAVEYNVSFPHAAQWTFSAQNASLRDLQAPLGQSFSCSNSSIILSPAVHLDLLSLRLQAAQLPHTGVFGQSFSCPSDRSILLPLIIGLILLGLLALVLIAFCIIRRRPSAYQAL
inactive: erlotinib -0.13 | [8] 0.022 | [4] 0.094

CASP10 isoform 4 (UniProt Q92851)
inactive: [1] 0.138 | [2] 0.026 | [3] 0.124 | [4] -0.046 | [9] 0.051 | [5] -0.04 | [6] -0.13 | [7] -0.21

CLN3 (UniProt Q13286)
inactive: erlotinib 0 | [2] 0.025 | [8] 0.162 | [4] 0.117 | [9] -0.05 | [6] 0.055 | [7] 0.026

CCNT2 (UniProt O60583)
inactive: [1] 0 | [2] -0.105 | [3] -0.029 | [9] -0.025 | [5] -0.08 | [6] -0.176 | [7] -0.027

CARD9 (UniProt Q9H257)
inactive: erlotinib -0.173 | [1] 0.211 | [8] 0.056 | [3] -0.184 | [9] 0.129 | [5] -0.058

CKS2 (UniProt P33552)
inactive: [1] 0.125 | [3] 0.116 | [4] -0.001 | [5] -0.032 | [6] 0.022 | [7] 0.02

COMMD3-BMI1 (UniProt R4GMX3)
inactive: [1] -0.043 | [2] -0.051 | [3] 0.077 | [5] -0.169 | [6] -0.191 | [7] 0.095

CRTC3 (UniProt Q6UUV7)
inactive: [2] 0.04 | [4] 0.094 | [9] -0.146 | [6] 0.02 | [7] 0.075

CS (UniProt F8VU34)
inactive: [4] 0.06

COMMD1 (UniProt Q8N668)
inactive: erlotinib -0.136 | [2] -0.241 | [8] 0.15 | [4] -0.088 | [9] 0.066 | [6] 0.037 | [7] -0.083

CCDC57 (UniProt Q2TAC2)
Sequence of UniProt Q2TAC2 (Q2TAC2 whole entry, looked up): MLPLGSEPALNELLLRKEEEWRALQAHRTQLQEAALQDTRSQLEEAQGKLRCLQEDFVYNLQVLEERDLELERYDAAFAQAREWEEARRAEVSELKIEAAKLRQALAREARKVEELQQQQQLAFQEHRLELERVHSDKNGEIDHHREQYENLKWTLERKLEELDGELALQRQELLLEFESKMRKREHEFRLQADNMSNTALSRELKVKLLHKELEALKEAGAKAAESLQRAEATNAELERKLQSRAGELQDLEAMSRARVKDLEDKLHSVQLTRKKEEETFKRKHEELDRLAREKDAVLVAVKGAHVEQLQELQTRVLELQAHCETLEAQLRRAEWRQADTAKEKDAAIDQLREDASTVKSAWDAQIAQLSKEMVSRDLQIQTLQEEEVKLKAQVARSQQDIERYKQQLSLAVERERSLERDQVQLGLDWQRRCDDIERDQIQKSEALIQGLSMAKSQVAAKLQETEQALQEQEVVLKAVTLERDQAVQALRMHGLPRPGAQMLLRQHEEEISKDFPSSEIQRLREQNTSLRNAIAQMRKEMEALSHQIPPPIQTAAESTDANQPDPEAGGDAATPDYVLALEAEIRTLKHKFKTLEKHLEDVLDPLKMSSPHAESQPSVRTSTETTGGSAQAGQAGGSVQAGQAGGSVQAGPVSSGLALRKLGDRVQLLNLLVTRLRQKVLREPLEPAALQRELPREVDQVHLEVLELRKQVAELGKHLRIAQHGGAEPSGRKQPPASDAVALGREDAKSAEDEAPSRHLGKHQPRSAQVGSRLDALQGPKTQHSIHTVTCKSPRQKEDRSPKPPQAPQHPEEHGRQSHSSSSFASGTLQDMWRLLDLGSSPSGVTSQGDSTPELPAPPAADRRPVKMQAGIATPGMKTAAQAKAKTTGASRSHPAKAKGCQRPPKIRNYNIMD
inactive: erlotinib 0.044 | [2] 0.031 | [8] -0.051 | [4] -0.021 | [9] 0.003 | [6] 0.012 | [7] 0.026

C5orf30 (UniProt Q96GV9)
inactive: [1] 0.267 | [2] -0.056 | [3] 0.062 | [5] -0.347 | [6] 0.01 | [7] 0.128

CNRIP1 (UniProt Q96F85)
inactive: erlotinib -0.065 | [2] 0.045 | [8] 0.045 | [9] -0.115

CCDC167 (UniProt Q9P0B6)
inactive: erlotinib 0.068 | [2] 0.008 | [8] -0.041 | [4] 0.054 | [9] 0.072 | [6] 0.054 | [7] 0.224

CFAP47 (UniProt Q6ZTR5)
Sequence of UniProt Q6ZTR5 (Q6ZTR5 whole entry, looked up): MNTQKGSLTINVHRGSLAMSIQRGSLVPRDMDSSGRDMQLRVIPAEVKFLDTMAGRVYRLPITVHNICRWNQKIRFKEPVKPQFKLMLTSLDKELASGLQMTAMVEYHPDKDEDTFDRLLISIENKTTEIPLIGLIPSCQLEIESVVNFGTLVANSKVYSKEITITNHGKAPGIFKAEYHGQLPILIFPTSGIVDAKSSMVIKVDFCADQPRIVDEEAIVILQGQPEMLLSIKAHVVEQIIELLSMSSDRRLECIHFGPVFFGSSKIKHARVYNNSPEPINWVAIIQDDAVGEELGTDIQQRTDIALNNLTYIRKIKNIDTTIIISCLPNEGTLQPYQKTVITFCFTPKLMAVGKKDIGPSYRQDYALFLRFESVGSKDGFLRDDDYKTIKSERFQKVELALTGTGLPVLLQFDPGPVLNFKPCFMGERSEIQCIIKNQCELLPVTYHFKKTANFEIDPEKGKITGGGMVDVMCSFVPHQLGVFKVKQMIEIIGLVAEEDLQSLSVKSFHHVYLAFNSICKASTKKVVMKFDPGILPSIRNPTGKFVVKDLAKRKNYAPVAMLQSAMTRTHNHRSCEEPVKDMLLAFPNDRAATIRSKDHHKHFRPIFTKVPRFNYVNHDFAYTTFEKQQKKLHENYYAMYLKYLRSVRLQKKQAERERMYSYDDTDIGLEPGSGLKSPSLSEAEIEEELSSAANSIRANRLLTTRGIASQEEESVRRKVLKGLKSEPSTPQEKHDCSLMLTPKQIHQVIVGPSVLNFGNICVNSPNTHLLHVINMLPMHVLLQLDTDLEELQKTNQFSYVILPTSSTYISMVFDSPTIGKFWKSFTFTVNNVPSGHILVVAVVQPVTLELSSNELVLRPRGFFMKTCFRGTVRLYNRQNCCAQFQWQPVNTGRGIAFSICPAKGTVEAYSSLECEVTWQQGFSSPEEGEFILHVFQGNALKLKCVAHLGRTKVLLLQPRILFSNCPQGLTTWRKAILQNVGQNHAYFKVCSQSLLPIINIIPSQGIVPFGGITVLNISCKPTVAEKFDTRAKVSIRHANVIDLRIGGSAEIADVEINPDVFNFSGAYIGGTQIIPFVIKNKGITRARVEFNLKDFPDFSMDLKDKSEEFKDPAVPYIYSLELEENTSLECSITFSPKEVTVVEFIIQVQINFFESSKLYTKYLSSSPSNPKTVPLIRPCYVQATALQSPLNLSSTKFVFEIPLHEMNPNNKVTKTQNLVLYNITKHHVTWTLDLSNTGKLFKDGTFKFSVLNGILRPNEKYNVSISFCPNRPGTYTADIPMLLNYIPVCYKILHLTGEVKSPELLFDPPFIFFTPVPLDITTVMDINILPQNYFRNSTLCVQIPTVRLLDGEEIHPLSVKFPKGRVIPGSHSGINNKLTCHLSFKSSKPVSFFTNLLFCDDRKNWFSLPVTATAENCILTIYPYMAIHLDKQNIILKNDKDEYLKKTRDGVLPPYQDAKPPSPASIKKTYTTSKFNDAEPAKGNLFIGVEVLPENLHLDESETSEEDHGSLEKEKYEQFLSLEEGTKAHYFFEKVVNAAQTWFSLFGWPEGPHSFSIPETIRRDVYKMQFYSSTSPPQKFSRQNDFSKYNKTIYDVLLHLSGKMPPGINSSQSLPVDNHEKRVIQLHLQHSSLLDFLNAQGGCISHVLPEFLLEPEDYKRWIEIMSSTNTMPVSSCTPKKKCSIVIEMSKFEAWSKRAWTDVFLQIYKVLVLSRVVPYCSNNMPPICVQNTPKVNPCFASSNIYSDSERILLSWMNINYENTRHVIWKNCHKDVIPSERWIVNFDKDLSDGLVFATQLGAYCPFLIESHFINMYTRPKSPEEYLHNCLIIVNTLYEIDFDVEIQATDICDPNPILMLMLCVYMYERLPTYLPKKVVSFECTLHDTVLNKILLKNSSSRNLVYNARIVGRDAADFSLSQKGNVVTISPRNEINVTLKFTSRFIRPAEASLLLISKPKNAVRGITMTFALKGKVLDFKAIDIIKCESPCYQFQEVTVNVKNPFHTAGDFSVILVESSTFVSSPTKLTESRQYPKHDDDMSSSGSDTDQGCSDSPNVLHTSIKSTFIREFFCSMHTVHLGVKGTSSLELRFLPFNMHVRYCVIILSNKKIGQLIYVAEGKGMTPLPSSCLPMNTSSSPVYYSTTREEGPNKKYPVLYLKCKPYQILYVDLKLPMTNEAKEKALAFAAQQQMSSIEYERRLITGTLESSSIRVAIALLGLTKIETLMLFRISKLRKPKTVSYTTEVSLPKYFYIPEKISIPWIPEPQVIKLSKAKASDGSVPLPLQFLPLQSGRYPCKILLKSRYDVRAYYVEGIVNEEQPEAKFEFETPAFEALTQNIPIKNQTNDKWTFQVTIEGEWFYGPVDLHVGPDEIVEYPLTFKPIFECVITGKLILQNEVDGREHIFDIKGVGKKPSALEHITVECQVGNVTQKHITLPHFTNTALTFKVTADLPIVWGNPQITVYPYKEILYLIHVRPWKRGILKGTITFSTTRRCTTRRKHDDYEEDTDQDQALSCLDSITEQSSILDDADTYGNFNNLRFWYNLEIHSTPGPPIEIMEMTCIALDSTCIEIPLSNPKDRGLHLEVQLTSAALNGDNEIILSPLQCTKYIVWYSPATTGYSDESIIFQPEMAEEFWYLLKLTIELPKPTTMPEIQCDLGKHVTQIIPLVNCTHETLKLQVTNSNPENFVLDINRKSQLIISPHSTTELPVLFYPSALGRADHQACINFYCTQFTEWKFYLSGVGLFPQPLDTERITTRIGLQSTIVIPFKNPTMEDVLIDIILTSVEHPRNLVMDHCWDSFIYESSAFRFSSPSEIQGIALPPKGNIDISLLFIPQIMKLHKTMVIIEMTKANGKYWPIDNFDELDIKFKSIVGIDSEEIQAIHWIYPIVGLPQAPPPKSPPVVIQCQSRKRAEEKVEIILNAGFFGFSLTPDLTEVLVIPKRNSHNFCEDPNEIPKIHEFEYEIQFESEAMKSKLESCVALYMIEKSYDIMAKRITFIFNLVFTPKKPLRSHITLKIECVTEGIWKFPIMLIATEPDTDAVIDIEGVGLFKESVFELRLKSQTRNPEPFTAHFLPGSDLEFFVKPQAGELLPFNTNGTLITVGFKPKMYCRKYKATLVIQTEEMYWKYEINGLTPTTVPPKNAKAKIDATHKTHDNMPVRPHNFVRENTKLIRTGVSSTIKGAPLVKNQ
inactive: [2] 0.053 | [3] 0.355 | [4] -0.123 | [5] 0.132
active: [1] -0.734

CHPT1 (UniProt Q8WUD6)
inactive: [1] 0.181 | [2] 0.24 | [3] 0.078 | [9] 0 | [5] -0.024 | [6] -0.004 | [7] 0.01

C6orf120 (UniProt Q7Z4R8)
inactive: erlotinib -0.2 | [8] 0.134 | [4] -0.003 | [9] -0.009 | [6] 0.005 | [7] 0.028

COPS3 isoform 2 (UniProt Q9UNS2)
Sequence of UniProt Q9UNS2 (Q9UNS2 whole entry, looked up): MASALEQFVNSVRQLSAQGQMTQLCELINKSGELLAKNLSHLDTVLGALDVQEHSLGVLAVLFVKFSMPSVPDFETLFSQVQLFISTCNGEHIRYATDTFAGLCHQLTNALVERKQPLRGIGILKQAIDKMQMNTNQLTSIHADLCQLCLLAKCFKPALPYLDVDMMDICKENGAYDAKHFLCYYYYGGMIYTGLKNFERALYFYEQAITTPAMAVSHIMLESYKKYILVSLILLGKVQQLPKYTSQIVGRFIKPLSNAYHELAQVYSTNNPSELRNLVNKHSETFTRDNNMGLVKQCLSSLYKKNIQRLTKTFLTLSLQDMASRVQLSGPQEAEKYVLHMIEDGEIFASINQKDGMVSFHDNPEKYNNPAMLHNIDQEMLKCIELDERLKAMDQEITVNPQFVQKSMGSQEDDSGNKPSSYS
inactive: [1] -0.24 | [2] -0.075 | [3] 0.214 | [4] -0.125 | [9] -0.568 | [5] -0.126 | [6] 0.176 | [7] -0.052

CLPTM1L (UniProt G5E9Z2)
inactive: [1] 0.109 | [2] 0.492 | [3] -0.139 | [4] 0.284 | [5] 0.174 | [6] 0.145 | [7] 0.272
